Assay [1] in a line: A CellTox Green Cytotoxicity Assay to monitor cytotoxicity in HEK293 cells - 32 hour (AID 1224881). Also: nearly all actives have a fitted effect of over 40% in size. Also: potency is read from the fitted curve at half-maximal effect. Summed up: (§1)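 Each value comes from one timepoint of a single continuous run in which HEK293 cells with CellTox Green were exposed to compound for up to 40 h at 37 C, dye fluorescence rising with cell death.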
Assay [2] can be described thus: A CellTox Green Cytotoxicity Assay to monitor cytotoxicity in HepG2 cells - 0 hour (AID 1224882). Also: nearly all actives have a fitted effect of over 35% in size. Summed up: (§2)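 Continuous culture of HepG2 cells with a membrane-impermeant DNA dye; rising fluorescence marks dead cells. Compound exposure lasted up to 40 h at 37 C, with reads every 8 h from 0 h.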
A short description of assay [3]: A CellTox Green Cytotoxicity Assay to monitor cytotoxicity in HepG2 cells - 32 hour (AID 1224883). Also: nearly all actives have a fitted effect of over 50% in size. Also: potency is read from the fitted curve at half-maximal effect. The procedure, abridged: as §2
Assay [4] can be described thus: A CellTox Green Cytotoxicity Assay to monitor cytotoxicity in HEK293 cells - 8 hour (AID 1224884). Also: nearly all actives have a fitted effect of over 35% in size. Also: potency is read from the fitted curve at half-maximal effect. Summed up:
as §1

The nature of assay [5]: qHTS RealTime-Glo MT Cell Viability Assay in HepG2 cells - 16 hour (AID 1224885). Also: nearly all actives have a fitted effect of over 50% in size. Also: potency is read from the fitted curve at half-maximal effect. The procedure, abridged: (§3)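 Cells + NanoLuc/prosubstrate dispensed (600 cells/well) → 5 h at 37 C/5% CO2 → compounds in DMSO transferred → 40 h incubation at 37 C, luminescence read at 0, 8, 16, 24, 32, 40 h.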
On the technique in general: In qHTS, concentration-response curves come from the screen itself.

Assay [6] is described as follows: qHTS RealTime-Glo MT Cell Viability Assay in HEK293 cells - 24 hour (AID 1224886). Also: nearly all actives have a fitted effect of over 50% in size. Also: potency is read from the fitted curve at half-maximal effect. Summed up: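 Tox21 10K qHTS, HEK293, 600 cells/well, RealTime-Glo reagent co-dispensed with cells; 5 h preincubation, compound by pintool, 37 C, luminescence at 0–40 h.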
A short description of assay [7]: qHTS RealTime-Glo MT Cell Viability Assay in HEK293 cells - 8 hour (AID 1224887). Also: nearly all actives have a fitted effect of over 50% in size. Also: potency is read from the fitted curve at half-maximal effect. Summed up:
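qHTS format; HEK293 cells with NanoLuc/prosubstrate reagent, 37 C/5% CO2 for 5 h pre-dosing; compounds 23 nL in DMSO; luminescence at each time point reflects viable cells.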

A short description of assay [8]: A CellTox Green Cytotoxicity Assay to monitor cytotoxicity in HEK293 cells - 16 hour (AID 1224888). Also: nearly all actives have a fitted effect of over 35% in size. Also: potency is read from the fitted curve at half-maximal effect. Summed up:
as §1

Assay [9] is described as follows: qHTS RealTime-Glo MT Cell Viability Assay in HepG2 cells - 0 hour (AID 1224889). Also: nearly all actives have a fitted effect of over 50% in size. The procedure, abridged: as §3
Assay [10] can be described thus: A CellTox Green Cytotoxicity Assay to monitor cytotoxicity in HepG2 cells - 8 hour (AID 1224890). Also: nearly all actives have a fitted effect of over 45% in size. Also: potency is read from the fitted curve at half-maximal effect. Summed up: as §2

Each structure is given as a SMILES string. Values joined by “and” are separate entries in the source; they are usually repeats but may differ in a detail not shown here. Equal entries are not always repeated. Inconclusive results are not listed. Active and inactive are the calls of the source. Calls follow the shape of the dose curve; as a rule, active = well fitted curve in the direction sought with a large enough effect in the repeat runs; inconclusive = weak or mixed curves; inactive = no such curve, though single readings can be large; an effect the other way counts as inactive or inconclusive.

`OCC(Br)CBr` (stereo not given): the Potency result in assay [1], in assay [2], in assay [3], in assay [4], in [5] and in assay [6] was “inactive” throughout. The Potency entry in assay [7], in assay [8], in [9] and in assay [10] was “inactive” in each case.

Turning to `COc1nc(C)nc(NC(=O)NS(=O)(=O)c2ccccc2Cl)n1`, the Potency result in [1], in assay [2], in assay [3], in [4], in assay [5] and in assay [6] was “inactive” in each case. For the same compound, the Potency entry in assay [7], in assay [8], in assay [9] and in assay [10] was “inactive” throughout.

As to `O=C(O)CCCCCCNC1c2ccccc2CCc2ccccc21`, the Potency result in assay [1], in [2], in assay [3], in assay [4], in assay [5] and in assay [6] was “inactive” each time. In addition, the Potency entry in [7], in assay [8], in assay [9] and in assay [10] was “inactive” throughout.

As for `NC(=O)C(Cl)Cl`, the Potency result in assay [1], in assay [2], in [3], in [4], in [5] and in assay [6] was “inactive” throughout. The Potency result in assay [7], in [8], in [9] and in assay [10] was “inactive” throughout.

For the compound `O=NN(CCO)CCO`, the Potency entry in assay [1], in [2], in [3], in assay [4], in [5] and in assay [6] was “inactive” each time. Also, the Potency entry in assay [7], in assay [8], in assay [9] and in assay [10] was “inactive” each time.

With `C=CCBr`, the Potency entry in [1], in assay [2], in assay [3], in assay [4], in assay [5] and in [6] was “inactive” throughout. Besides, the Potency result in [7], in assay [8], in assay [9] and in [10] was “inactive” each time.

For `CN/C(=N\[N+](=O)[O-])NCc1cnc(Cl)s1`, the Potency entry in assay [1], in [2], in [3], in assay [4], in assay [5] and in [6] was “inactive” in each case. Besides, the Potency result in [7], in assay [8], in [9] and in assay [10] was “inactive” in each case.

`N#Cc1c2ccccc2cc2ccccc12`: the Potency result in assay [1], in [2], in [3], in assay [4], in assay [5] and in [6] was “inactive” throughout. Also, the Potency entry in assay [7], in assay [8], in assay [9] and in assay [10] was “inactive” throughout.

Turning to `COc1ccc2c(c1OC)C(=O)O[C@@H]2[C@H]1c2cc3c(cc2CCN1C)OCO3`, the Potency result in [1], in assay [2], in assay [3], in assay [4], in assay [5] and in [6] was “inactive” each time. Besides, the Potency result in assay [7], in assay [8], in [9] and in [10] was “inactive” each time.

For `Cc1cnc2c(C(=O)O)c(Cl)ccc2c1`, the Potency entry in assay [1], in [2], in assay [3], in assay [4], in assay [5] and in [6] was “inactive” each time. Besides, the Potency entry in assay [7], in [8], in [9] and in [10] was “inactive” throughout.

`CC(=O)[O-].CC(=O)[O-].CC(=O)[O-].[Cr+3]`: the Potency entry in assay [1], in assay [2], in [3], in assay [4], in assay [5] and in [6] was “inactive” each time. Moreover, the Potency result in [7], in assay [8], in assay [9] and in assay [10] was “inactive” in each case.

For `CCOP(=S)(OCC)Oc1cc(C)nc(N(CC)CC)n1`, the Potency result in [1], in [2], in [3], in [4], in assay [5] and in [6] was “inactive” each time. Moreover, the Potency result in [7], in [8], in assay [9] and in [10] was “inactive” throughout.

Turning to `ClC(Cl)C(Cl)(Cl)Cl`, the Potency entry in assay [1], in assay [2], in assay [3], in assay [4], in [5] and in assay [6] was “inactive” each time. Moreover, the Potency entry in [7], in [8], in [9] and in assay [10] was “inactive” throughout.

Regarding `N#Cc1ccc(N(CC(N)=O)CC(F)(F)F)cc1C(F)(F)F`, the Potency result in assay [1], in assay [2], in assay [3], in [4], in assay [5] and in assay [6] was “inactive” in each case. Further, the Potency entry in [7], in assay [8], in assay [9] and in assay [10] was “inactive” throughout.

As to `CC1CN1` (stereo not given), the Potency result in [1], in assay [2], in assay [3], in [4], in assay [5] and in assay [6] was “inactive” in each case. The Potency entry in [7], in [8], in assay [9] and in [10] was “inactive” each time.

Consider `CCCCn1cc[n+](C)c1` (tested in a mixture with another compound), for which the Potency entry in [1], in assay [2], in [3], in assay [4], in assay [5] and in assay [6] was “inactive” throughout. The Potency result in assay [7], in assay [8], in assay [9] and in assay [10] was “inactive” throughout.

`CC1CCCC1`: the Potency result in assay [1], in [2], in assay [3], in assay [4], in [5] and in assay [6] was “inactive” in each case. Moreover, the Potency entry in assay [7], in [8], in assay [9] and in assay [10] was “inactive” throughout.

For the compound `O=C(N[C@H]1N=C(c2ccccc2F)c2cccc3c2N(CC3)C1=O)c1cc2ccccc2[nH]1`, the Potency result in assay [1], in assay [2], in [3], in assay [4], in assay [5] and in [6] was “inactive” in each case. The Potency result in assay [7], in assay [8], in assay [9] and in assay [10] was “inactive” throughout.

For `Clc1ccc(C(c2ccc(Cl)cc2)C(Cl)Cl)cc1`, the Potency in [1] is 49 µM (active); in assay [6], 44.4 µM (active) and 43.6 µM (active); in [7] it was 44.4 µM (active) and 38.9 µM (active). Moreover, the Potency entry in [2], in assay [3], in assay [4], in assay [5], in [8] and in assay [9] was “inactive” each time. For the same compound, the Potency entry in assay [10] is “inactive”.

As for `CC[C@H](C)[C@H]1O[C@]2(C=C[C@@H]1C)C[C@@H]1C[C@@H](C/C=C(\C)[C@@H](O[C@H]3C[C@H](OC)[C@@H](O[C@H]4C[C@H](OC)[C@@H](NC)[C@H](C)O4)[C@H](C)O3)[C@@H](C)/C=C/C=C3\CO[C@@H]4[C@H](O)C(C)=C[C@@H](C(=O)O1)[C@]34O)O2`, the Potency was 12.3 µM (active) in assay [1]; 11 µM (active) in assay [3]; 13.8 µM (active) in [4]; 12.3 µM (active) in [5]; 5.49 µM (active) in [6]; 8.71 µM (active) in [7]. Moreover, the results for the Potency in assay [8] and in assay [10] were 15.5 µM (active) and 17.4 µM (active), respectively. Further, the Potency entry in assay [2] and in assay [9] was “inactive” in each case.

As to `CCC(C)Br` (stereo not given), the Potency result in [1], in assay [2], in assay [3], in assay [4], in assay [5] and in [6] was “inactive” throughout. In addition, the Potency result in [7], in assay [8], in [9] and in assay [10] was “inactive” each time.

`O=C1C2(Cl)C3(Cl)C4(Cl)C(Cl)(Cl)C5(Cl)C3(Cl)C1(Cl)C5(Cl)C24Cl` (stereo not given): the Potency in [1] is 38.3 µM (active) and 52.6 µM (active); in assay [3] it was 24.1 µM (active) and 41.8 µM (active); in [4], 34.1 µM (active) and 52.6 µM (active); in [5] it was 48.2 µM (active) and 46.9 µM (active); in assay [6], 17.1 µM (active) and 41.8 µM (active); in assay [7] it was 34.1 µM (active) and 46.9 µM (active). In addition, the Potency in assay [8] was 42.9 µM (active) and 52.6 µM (active); in assay [10], 21.5 µM (active) and 41.8 µM (active). The Potency entry in assay [2] and in assay [9] was “inactive” each time.

These data come from PubChem BioAssay (Tox21).
